PubChem BioAssay (Tox21)
Inconclusive results are not listed. The source made the active and inactive calls. Unless noted, the call rests on the fitted dose curve; in most records, active means well fitted curve in the direction sought with a large enough effect in the repeat runs; inconclusive means weak or mixed curves; inactive means no such curve, though single readings can be large; an effect the other way counts as inactive or inconclusive.

Columns and labels:
[1] = target: Thyrotropin receptor (Homo sapiens) (UniProt P16473); assay: qHTS assay to identify small molecule agonists of the thyroid stimulating hormone receptor (TSHR) signaling pathway (AID 1224843; calls by dose curve; further: nearly all actives have a fitted effect of over 45% in size; further: potency means the concentration at half of the fitted maximal effect)
Summary of the method: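 Agonist activity read as cAMP rise via d2/cryptate HTRF competition, 1 h room-temperature detection, in HEK293 cells expressing TSHR. Fifteen-point titrations, each run in triplicate, with a 30 min room-temperature incubation beforehand.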

[2] = qHTS assay to identify small molecule agonists of the hypoxia (HIF-1) signaling pathway - cell viability counter screen (AID 1224844; calls by dose curve; further: nearly all actives have a fitted effect of over 50% in size)
Summary of the method: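 Cytotoxicity measured by CellTiter-Glo ATP luminescence in the wells also read for beta-lactamase signal. Cells were HRE-bla ME-180 (2,000/well, 0.5% dialyzed FBS), exposed to compounds for 17 h at 37C.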

[3] = qHTS assay to identify small molecule agonists of H2AX (AID 1224845; active means well fitted activation curve with a large enough effect in the signal ratio in the repeat runs, not every such curve was filed as active; the % refers to the signal ratio)
Summary of the method: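 Phospho-H2AX Ser139 measured by HTRF (ex 320 nm; em 665 and 620 nm) after 24 hr antibody incubation. Compounds, 15 concentrations, 0.76% DMSO, were applied to CHO-K1 cells for 3hr at 37C before lysis.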

[4] = qHTS assay to identify small molecule agonists of the hypoxia (HIF-1) signaling pathway (AID 1224846; active means well fitted activation curve with a large enough effect in the signal ratio in the repeat runs, not every such curve was filed as active; the % refers to the signal ratio)
Summary of the method: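 Compounds added to ME-180 cells carrying hypoxia-response-element beta-lactamase reporter (0.5% dialyzed FBS, 5 h preplating), 17 h at 37C; agonist activity detected by CCF4-AM B/G FRET read-out.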

[5] = qHTS assay to identify small molecule agonists of H2AX - cell viability counter screen (AID 1224847; calls by dose curve; further: top concentration of the series differs between compounds; nearly all actives have a fitted effect of over 30% in size)
Summary of the method: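 Read-out: CellTiter-Glo luminescence, 30 min RT. Cells: wild-type CHO-K1, 1000/well, 10% FBS, plated overnight at 37C. Treatment: 15 concentrations, 3 hr, 37C, 0.76% DMSO.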

[6] = qHTS RealTime-Glo MT Cell Viability Assay in HepG2 cells - 24 hour (AID 1224867); further: nearly all actives have a fitted effect of over 50% in size
Summary of the method: (§1)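 Cell number in HepG2 cultures estimated from NanoLuc luminescence generated by metabolic reduction of a prosubstrate by living cells. The homogeneous, nonlytic format allowed repeated reads at 0, 8, 16, 24, 32 and 40 h of compound exposure.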

[7] = qHTS RealTime-Glo MT Cell Viability Assay in HEK293 cells - 32 hour (AID 1224868); further: top concentration of the series differs between compounds; nearly all actives have a fitted effect of over 50% in size
Summary of the method: (§2)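 Homogeneous bioluminescent viability format in HEK293 cells (600 cells/well). Following 5 h at 37 C/5% CO2, 23 nL compound was pintooled; the signal was measured repeatedly during 40 h incubation.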

[8] = A CellTox Green Cytotoxicity Assay to monitor cytotoxicity in HEK293 cells - 0 hour (AID 1224869); further: nearly all actives have a fitted effect of over 50% in size
Summary of the method: (§3)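 Fluorescence from a DNA-binding dye excluded by viable cells was measured repeatedly in the same HEK293 wells (600 cells/well) during continuous compound exposure at 37 C. Each assay gives one read point: 0, 8, 16, 24, 32 or 40 h.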

[9] = qHTS RealTime-Glo MT Cell Viability Assay in HepG2 cells - 40 hour (AID 1224870); further: nearly all actives have a fitted effect of over 50% in size
Summary of the method: (§4)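 Real-time viability: cells seeded at 600 per well together with NanoLuc and cell-permeant prosubstrate, compounds added after 5 h incubation. Luminescence tracked at 0, 8, 16, 24, 32 and 40 h of exposure.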

[10] = A CellTox Green Cytotoxicity Assay to monitor cytotoxicity in HEK293 cells - 40 hour (AID 1224871); further: nearly all actives have a fitted effect of over 45% in size
Summary of the method: as §3

[11] = qHTS RealTime-Glo MT Cell Viability Assay in HEK293 cells - 16 hour (AID 1224872)
Summary of the method: as §2

[12] = qHTS RealTime-Glo MT Cell Viability Assay in HepG2 cells - 8 hour (AID 1224873); further: nearly all actives have a fitted effect of over 55% in size
Summary of the method: as §4

[13] = qHTS RealTime-Glo MT Cell Viability Assay in HEK293 cells - 40 hour (AID 1224874); conditions: RealTime-Glo luminescence; max response: active compounds read low; further: nearly all actives have a fitted effect of over 50% in size
Summary of the method: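 Luminescence, which tracks viable cell number through reduction of the prosubstrate to a NanoLuc substrate, was read over continuous 37 C culture. Cells (600/well) were premixed with reagent and rested 5 h before 23 nL of compound in DMSO was pinned.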

[14] = A CellTox Green Cytotoxicity Assay to monitor cytotoxicity in HEK293 cells - 24 hour (AID 1224875); further: series mostly up to about 77 µM; nearly all actives have a fitted effect of over 45% in size
Summary of the method: as §3

[15] = A CellTox Green Cytotoxicity Assay to monitor cytotoxicity in HepG2 cells - 16 hour (AID 1224876); further: nearly all actives have a fitted effect of over 45% in size
Summary of the method: (§5)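 Real-time cytotoxicity: fluorescence of a cell-impermeant cyanine dye binding DNA of dead HepG2 cells, measured repeatedly (0–40 h) during compound exposure at 37 C. Cells seeded 600/well with reagent, dosed after 5 h.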

[16] = qHTS RealTime-Glo MT Cell Viability Assay in HepG2 cells - 32 hour (AID 1224877); further: nearly all actives have a fitted effect of over 55% in size
Summary of the method: as §1

[17] = A CellTox Green Cytotoxicity Assay to monitor cytotoxicity in HepG2 cells - 24 hour (AID 1224878); further: nearly all actives have a fitted effect of over 45% in size
Summary of the method: as §5

[18] = A CellTox Green Cytotoxicity Assay to monitor cytotoxicity in HepG2 cells - 40 hour (AID 1224879); further: nearly all actives have a fitted effect of over 40% in size
Summary of the method: as §5
On the % scale 0 is the no-effect control and ±100 the full control effect.

Sequence of Thyrotropin receptor (Homo sapiens) (P16473 whole entry, looked up): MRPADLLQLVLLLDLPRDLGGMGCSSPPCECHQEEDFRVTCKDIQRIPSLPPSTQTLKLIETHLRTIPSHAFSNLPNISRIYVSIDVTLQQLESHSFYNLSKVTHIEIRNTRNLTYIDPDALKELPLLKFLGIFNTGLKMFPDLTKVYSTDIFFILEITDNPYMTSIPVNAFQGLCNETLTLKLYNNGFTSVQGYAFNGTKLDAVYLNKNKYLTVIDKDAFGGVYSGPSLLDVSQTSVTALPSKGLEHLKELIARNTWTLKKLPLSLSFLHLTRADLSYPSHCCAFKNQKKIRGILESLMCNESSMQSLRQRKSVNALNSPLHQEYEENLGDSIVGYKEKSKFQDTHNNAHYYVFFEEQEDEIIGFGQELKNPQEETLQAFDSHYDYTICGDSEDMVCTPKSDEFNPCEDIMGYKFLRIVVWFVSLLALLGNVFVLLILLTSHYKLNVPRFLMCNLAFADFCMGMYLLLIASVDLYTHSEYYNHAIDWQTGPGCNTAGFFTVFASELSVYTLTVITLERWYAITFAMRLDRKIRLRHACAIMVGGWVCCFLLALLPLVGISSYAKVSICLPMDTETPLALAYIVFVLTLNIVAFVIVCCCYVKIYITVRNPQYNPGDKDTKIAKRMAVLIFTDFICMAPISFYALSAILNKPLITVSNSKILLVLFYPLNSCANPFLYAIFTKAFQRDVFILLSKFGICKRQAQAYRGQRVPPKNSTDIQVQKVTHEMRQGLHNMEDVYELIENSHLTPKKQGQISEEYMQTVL

Cc1cc(C)c(N)cc1C
inactive: Potency [1] | Potency [2] | Potency [3] | outcome [4] | Potency [5] | Potency [6] | Potency [7] | Potency [8] | Potency [9] | Potency [10] | Potency [11] | Potency [12] | max response [13] 1.12% | Potency [14] | Potency [15] | Potency [16] | Potency [17] | Potency [18]

CCCCCCCCCCC(=O)O
inactive: Potency [1] | Potency [2] | Potency [3] | outcome [4] | Potency [5] | Potency [6] | Potency [7] | Potency [9] | Potency [10] | Potency [11] | Potency [12] | max response [13] 3.53% | Potency [14] | Potency [16] | Potency [17] | Potency [18]

CC1(C)S[C@@H]2[C@H](NC(=O)C(c3ccccc3)S(=O)(=O)O)C(=O)N2[C@H]1C(=O)O (stereo partly specified)
inactive: Potency [1] | Potency [2] | Potency [3] | outcome [4] | Potency [5] | Potency [6] | Potency [7] | Potency [8] | Potency [9] | Potency [10] | Potency [12] | max response [13] 0.0341% | Potency [14] | Potency [15] | Potency [16] | Potency [17] | Potency [18]

C=C1CCC2CC1C2(C)C (stereo unspecified)
inactive: Potency [1] | Potency [2] | Potency [3] | outcome [4] | Potency [5] | Potency [6] | Potency [7] | Potency [8] | Potency [9] | Potency [11] | Potency [12] | max response [13] 0.0757% | Potency [14] | Potency [15] | Potency [16] | Potency [17] | Potency [18]

Cc1cc(C)cc(N)c1
inactive: Potency [1] | Potency [2] | Potency [3] | outcome [4] | Potency [5] | Potency [6] | Potency [7] | Potency [8] | Potency [9] | Potency [10] | Potency [12] | max response [13] -4.23% | Potency [14] | Potency [15] | Potency [16] | Potency [17] | Potency [18]

CO[C@]1(NC(=O)CSC(F)F)C(=O)N2C(C(=O)O)=C(CSc3nnnn3CCO)CO[C@H]21
inactive: Potency [1] | Potency [2] | Potency [3] | outcome [4] | Potency [5] | Potency [6] | Potency [7] | Potency [9] | Potency [10] | Potency [11] | Potency [12] | max response [13] 21.2% | Potency [14] | Potency [15] | Potency [16] | Potency [17] | Potency [18]

CCOc1ccccc1O[C@H](c1ccccc1)[C@H]1CNCCO1
inactive: Potency [1] | Potency [2] | Potency [3] | outcome [4] | Potency [5] | Potency [6] | Potency [7] | Potency [8] | Potency [9] | Potency [11] | Potency [12] | max response [13] 1.67% | Potency [14] | Potency [15] | Potency [16] | Potency [17]

CC(C)C(O)(c1ccc(OC(F)(F)F)cc1)c1cncnc1 (stereo unspecified)
active: Potency [1] 48.4 µM
inactive: Potency [2] | Potency [3] | outcome [4] | Potency [5] | Potency [6] | Potency [8] | Potency [9] | Potency [10] | Potency [12] | Potency [14] | Potency [15] | Potency [16] | Potency [17] | Potency [18]

O=C1NC(=O)c2cc([N+](=O)[O-])ccc21
inactive: Potency [1] | Potency [2] | Potency [3] | outcome [4] | Potency [5] | Potency [6] | Potency [7] | Potency [9] | Potency [10] | Potency [11] | Potency [12] | max response [13] 2.79% | Potency [14] | Potency [15] | Potency [16] | Potency [17] | Potency [18]

C1C[C@@H]2[C@H]3CC[C@H](C3)[C@@H]2C1
inactive: Potency [1] | Potency [2] | Potency [3] | outcome [4] | Potency [5] | Potency [6] | Potency [7] | Potency [8] | Potency [9] | Potency [10] | Potency [11] | Potency [12] | max response [13] -10.1% | Potency [14] | Potency [15] | Potency [16] | Potency [17] | Potency [18]

NNC(=O)CP(=O)(c1ccccc1)c1ccccc1
inactive: Potency [1] | Potency [2] | Potency [3] | outcome [4] | Potency [5] | Potency [6] | Potency [7] | Potency [8] | Potency [9] | Potency [10] | Potency [12] | max response [13] -3.49% | Potency [14] | Potency [15] | Potency [16] | Potency [17] | Potency [18]

CCCC(=O)C(=O)O
inactive: Potency [1] | Potency [2] | Potency [3] | outcome [4] | Potency [5] | Potency [6] | Potency [7] | Potency [8] | Potency [9] | Potency [11] | Potency [12] | max response [13] 13.4% | Potency [14] | Potency [15] | Potency [16] | Potency [17] | Potency [18]

O=C(O)c1cccc(-c2noc(-c3ccccc3F)n2)c1
inactive: Potency [1] | Potency [2] | Potency [3] | outcome [4] | Potency [6] | Potency [7] | Potency [8] | Potency [9] | Potency [10] | Potency [11] | Potency [12] | max response [13] 2.77% | Potency [14] | Potency [15] | Potency [16] | Potency [17] | Potency [18]

N#CCCN(CCO)CCO
inactive: Potency [1] | Potency [2] | Potency [3] | outcome [4] | Potency [5] | Potency [6] | Potency [7] | Potency [8] | Potency [9] | Potency [11] | Potency [12] | max response [13] 0.524% | Potency [14] | Potency [15] | Potency [16] | Potency [17] | Potency [18]
